From PubChem BioAssay AID652016 (National Center for Advancing Translational Sciences (NCATS), 2013)
Results filed as inconclusive are left out. The call rests on the fitted dose curve; in most records, active means well fitted inhibition curve with a large enough effect; inconclusive means small, poorly fitted or top-dose-only effect; inactive means flat fitted curve, though single readings scatter.

target: Luciferin 4-monooxygenase (Photinus pyralis) (UniProt P08659); experiment: qHTS Assay for Inhibitors of Firefly Luciferase from the GSK Published Protein Kinase Inhibitor Set; details: purified firefly luciferase, luminescence inhibition; series mostly up to 57.5 µM; activity change, negative = inhibition: at the top concentration
How it was run: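 Purified P. pyralis luciferase, 10nM, with 10uM D-luciferin and 10uM ATP in 50mM Tris acetate pH 7.5, 10mM Mg acetate, 0.01% Tween-20, 0.05% BSA. Titration ~60uM to 300pM; luminescence read after about 5 min.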
On the % scale 0 is the no-effect control and ±100 the full control effect.

Sequence of Luciferin 4-monooxygenase (Photinus pyralis) (P08659 whole entry, looked up): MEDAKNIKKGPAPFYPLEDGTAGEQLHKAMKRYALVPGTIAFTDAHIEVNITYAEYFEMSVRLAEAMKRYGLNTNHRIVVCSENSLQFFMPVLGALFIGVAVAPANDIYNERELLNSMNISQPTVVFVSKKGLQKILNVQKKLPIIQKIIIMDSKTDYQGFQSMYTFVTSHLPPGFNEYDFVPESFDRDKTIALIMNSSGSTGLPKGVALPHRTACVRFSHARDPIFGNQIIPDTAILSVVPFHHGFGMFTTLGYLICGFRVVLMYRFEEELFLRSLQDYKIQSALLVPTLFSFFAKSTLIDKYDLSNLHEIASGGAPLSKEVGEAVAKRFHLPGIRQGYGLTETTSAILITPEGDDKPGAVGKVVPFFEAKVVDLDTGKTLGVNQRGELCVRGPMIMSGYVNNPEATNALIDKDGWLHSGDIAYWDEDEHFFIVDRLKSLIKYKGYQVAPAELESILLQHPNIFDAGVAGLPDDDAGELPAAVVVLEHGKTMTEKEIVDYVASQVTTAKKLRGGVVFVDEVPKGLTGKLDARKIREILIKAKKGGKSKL

Activity change, negative = inhibition, inactive:
COC(=O)c1sc(-n2cnc3cc(OC)c(OC)cc32)cc1OCc1ccccc1C(F)(F)F 7.89%, COc1ccc(CNC(=O)c2ccc(-c3cc(-c4nnc(C)o4)ccc3C)cc2)cc1 8.91%, COc1ccc2cc(-c3c(-c4ccncc4)nc(-c4ccc(S(C)(=O)=O)cc4C)n3C)ccc2c1 -2.8%, O=S(=O)(CCOCc1ccc(-c2ccc3ncnc(Nc4ccc(OCc5cccc(F)c5)c(Cl)c4)c3c2)o1)c1ccccc1 6.47%, Cc1ccc2[nH]c(O)c(N=Nc3ccc(S(N)(=O)=O)cc3)c2c1 -6.27%, CN1CCN(CCCNc2nc3ccc(Oc4ccc(NC(=O)Nc5cc(C(F)(F)F)ccc5F)cc4)cc3[nH]2)CC1 -22.9%, c1ccc(Oc2ccc(Nc3ncc(-c4ccccc4)o3)cc2)cc1 -13.6%, FC(F)(F)c1cccc(Nc2nccc(-c3cnn4nc(-c5ccccc5)ccc34)n2)c1 -11.3%, CS(=O)(=O)c1ccc(Oc2nccc(-c3c(-c4ccc(F)cc4)ncn3C3CCNCC3)n2)cc1 7.12%, Nc1nonc1-c1nc2cnccc2n1C1CCCCC1 21.4%, CS(=O)(=O)CCNCc1cc(-c2cc3c(Nc4ccc(OCc5cccc(F)c5)c(Cl)c4)ncnc3s2)cs1 -10.2%, CCn1c(-c2nonc2N)nc2c(C#CC(C)(C)O)nc(CN3CCCC3)cc21 9.71%, CCCN1CCC(c2ccc(Nc3nc(Nc4cc(F)ccc4C(N)=O)c4cc[nH]c4n3)c(OC)c2)CC1 27.5%, Cc1cc(O)cc(C)c1C=Cc1cncc(C(N)=O)c1 -0.957%, Cc1ccc2c(-c3ccnc(Nc4ccccc4)n3)c(-c3ccc(F)cc3)nn2n1 1.59%
